In all, about 5,500 compounds went through this assay and about 2,000 (36%) were called active. About 18% were inconclusive and are not listed. No stated cut-off is given here; in the data, active means normalized growth mostly below about 0.91 (no sharp cut-off); inconclusive means no clear call, values can overlap the other calls; inactive means mostly above about 0.92. Some of the results follow.
Assay: chemical genetic growth profiling, strain panel (AID 1159580);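 further: tested at 20 µM; growth read once vehicle control cultures reached saturation at 30 °C; 1 = growth at the plate median or of vehicle wells; lower values mean less growth of the strain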
Conditions: growth OD
[1] = S. cerevisiae deletion strains, locus YAL013W, strain DEP1, hits give low values
[2] = S. cerevisiae deletion strains, locus YDL101C, strain DUN1, hits give low values
[3] = S. cerevisiae deletion strains, locus YDR150W, strain NUM1, hits give low values
[4] = S. cerevisiae deletion strains, locus YGR078C, strain PAC10, hits give low values
[5] = S. cerevisiae deletion strains, locus YHR030C, strain SLT2, hits give low values
[6] = S. cerevisiae deletion strains, locus YJR075W, strain HOC1, hits give low values
[7] = S. cerevisiae deletion strains, locus YNL128W, strain TEP1, hits give low values
[8] = S. cerevisiae deletion strains, locus YNL322C, strain KRE1, hits give low values
[9] = S. cerevisiae deletion strains, locus YPL055C, strain LGE1, hits give low values
[10] = S. cerevisiae deletion strains, locus YPL241C, strain CIN2, hits give low values

Measured: normalized growth

CN(C)/C=C(\C#N)C(=O)Nc1ccc(F)c(Cl)c1
inactive: [1] 0.971 | S. cerevisiae deletion strains, locus YBR229C, strain ROT2, hits give low values 1.01 | S. cerevisiae deletion strains, locus YCL061C, strain MRC1, hits give low values 0.978 | [2] 0.981 | [3] 0.991 | S. cerevisiae deletion strains, locus YEL061C, strain CIN8, hits give low values 1.01 | [4] 0.992 | [5] 0.983 | S. cerevisiae deletion strains, locus YHR087W, strain rtc3, hits give low values 1.01 | S. cerevisiae deletion strains, locus YJR043C, strain POL32, hits give low values 0.97 | [6] 1.01 | S. cerevisiae deletion strains, locus YKL190W, strain CNB1, hits give low values 1.01 | S. cerevisiae deletion strains, locus YLR039C, strain RIC1, hits give low values 1.07 | S. cerevisiae deletion strains, locus YLR058C, strain SHM2 (second series), hits give low values 1.01 | S. cerevisiae deletion strains, locus YLR085C, strain ARP6, hits give low values 0.912 | S. cerevisiae deletion strains, locus YLR262C, strain YPT6, hits give low values 1.16 | S. cerevisiae deletion strains, locus YML094W, strain GIM5, hits give low values 0.988 | S. cerevisiae deletion strains, locus YMR219W, strain ESC1, hits give low values 1.01 | S. cerevisiae deletion strains, locus YMR263W, strain SAP30, hits give low values 1 | [7] 1 | S. cerevisiae deletion strains, locus YNL153C, strain GIM3, hits give low values 0.976 | S. cerevisiae deletion strains, locus YNL298W, strain CLA4 (second series), hits give low values 0.97 | [8] 1.02 | S. cerevisiae deletion strains, locus YNR030W, strain Alg12, hits give low values 1.01 | S. cerevisiae deletion strains, locus YOL006C, strain TOP1, hits give low values 0.965 | [9] 0.959 | [10] 0.977 | S. cerevisiae deletion strains, locus YPR135W, strain CTF4, hits give low values 0.991 | S. cerevisiae strains, strain wild type, hits give low values 1.01

N#C/C(=C\c1ccc(O)c(O)c1)C(=O)Nc1ccccc1
inactive: [1] 0.988 | S. cerevisiae deletion strains, locus YAL040C, strain CLN3, hits give low values 1 | S. cerevisiae deletion strains, locus YCL061C, strain MRC1 (second series), hits give low values 1.01 | [3] 0.996 | S. cerevisiae deletion strains, locus YDR363W, strain ESC2, hits give low values 1.05 | S. cerevisiae deletion strains, locus YER002W, strain NOP16, hits give low values 1.01 | [4] 1.05 | S. cerevisiae deletion strains, locus YGR229C, strain SMI1, hits give low values 0.966 | [6] 1.01 | S. cerevisiae deletion strains, locus YMR307W, strain GAS1, hits give low values 1 | [7] 1.04 | S. cerevisiae deletion strains, locus YNL175C, strain NOP13, hits give low values 1.03 | S. cerevisiae deletion strains, locus YNL197C, strain WHI3, hits give low values 1 | S. cerevisiae deletion strains, locus YNL224C, strain SQS1, hits give low values 1.03 | [8] 0.989 | S. cerevisiae deletion strains, locus YOR083W, strain WHI5 (second series), hits give low values 1.02 | [9] 1.01 | [10] 1.01

Cn1c([N+](=O)[O-])cnc1/C=C(\C#N)C(=O)Nc1ccc(F)cc1
inactive: S. cerevisiae deletion strains, locus YDL108W, strain KIN28, hits give low values 0.92 | S. cerevisiae deletion strains, locus YDR052C, strain DBF4, hits give low values 0.936 | S. cerevisiae deletion strains, locus YFL009W, strain cdc4, hits give low values 0.913 | S. cerevisiae deletion strains, locus YPR106W, strain ISR1, hits give low values 0.968
active: S. cerevisiae deletion strains, locus YAR019C, strain CDC15, hits give low values 0.267 | S. cerevisiae deletion strains, locus YBL105C, strain PKC1, hits give low values 0.368 | S. cerevisiae deletion strains, locus YBR135W, strain CKS1, hits give low values 0.436 | S. cerevisiae deletion strains, locus YBR136W, strain MEC1, hits give low values 0.608 | S. cerevisiae deletion strains, locus YBR160W, strain CDC28, hits give low values 0.639 | S. cerevisiae deletion strains, locus YDL017W, strain CDC7, hits give low values 0.541 | S. cerevisiae deletion strains, locus YDL028C, strain MPS1, hits give low values 0.874 | [2] 0.852 | S. cerevisiae deletion strains, locus YDL214C, strain PRR2, hits give low values 0.37 | S. cerevisiae deletion strains, locus YDR226W, strain ADK1, hits give low values 0.642 | S. cerevisiae deletion strains, locus YDR477W, strain SNF1, hits give low values 0.104 | S. cerevisiae deletion strains, locus YER123W, strain YCK3, hits give low values 0.408 | S. cerevisiae deletion strains, locus YER133W, strain GLC7, hits give low values 0.3 | S. cerevisiae deletion strains, locus YFL029C, strain CAK1, hits give low values 0.542 | S. cerevisiae deletion strains, locus YFR019W, strain FAB1, hits give low values 0.262 | S. cerevisiae deletion strains, locus YFR028C, strain CDC14, hits give low values 0.2 | S. cerevisiae deletion strains, locus YGR040W, strain KSS1, hits give low values 0.139 | S. cerevisiae deletion strains, locus YGR052W, strain FMP48, hits give low values 0.305 | S. cerevisiae deletion strains, locus YGR092W, strain DBF2, hits give low values 0.118 | [5] 0.234 | S. cerevisiae deletion strains, locus YHR079C, strain IRE1, hits give low values 0.366 | S. cerevisiae deletion strains, locus YHR082C, strain KSP1, hits give low values 0.371 | S. cerevisiae deletion strains, locus YHR205W, strain SCH9, hits give low values 0.0146 | S. cerevisiae deletion strains, locus YIL147C, strain SLN1, hits give low values 0.741 | S. cerevisiae deletion strains, locus YJL095W, strain BCK1, hits give low values 0.149 | S. cerevisiae deletion strains, locus YJL157C, strain FAR1, hits give low values 0.346 | S. cerevisiae deletion strains, locus YJR016C, strain ILV3, hits give low values 0.436 | S. cerevisiae deletion strains, locus YJR066W, strain TOR1 (second series), hits give low values 0.116 | S. cerevisiae deletion strains, locus YJR066W, strain TOR1, hits give low values 0.207 | S. cerevisiae deletion strains, locus YKL048C, strain ELM1, hits give low values 0.168 | S. cerevisiae deletion strains, locus YKL067W, strain YNK1, hits give low values 0.43 | S. cerevisiae deletion strains, locus YKL101W, strain HSL1, hits give low values 0.157 | S. cerevisiae deletion strains, locus YKL193C, strain SDS22, hits give low values 0.399 | S. cerevisiae deletion strains, locus YKL203C, strain TOR2, hits give low values 0.119 | S. cerevisiae deletion strains, locus YLR113W, strain HOG1, hits give low values 0.319 | S. cerevisiae deletion strains, locus YLR133W, strain CKI1, hits give low values 0.111 | S. cerevisiae deletion strains, locus YLR403W, strain SFP1, hits give low values 0.0176 | S. cerevisiae deletion strains, locus YML070W, strain DAK1, hits give low values 0.28 | S. cerevisiae deletion strains, locus YMR001C, strain CDC5, hits give low values 0.438 | S. cerevisiae deletion strains, locus YMR205C, strain PFK2 (second series), hits give low values 0.139 | S. cerevisiae deletion strains, locus YMR277W, strain FCP1, hits give low values 0.347 | S. cerevisiae deletion strains, locus YNL006W, strain LST8, hits give low values 0.219 | S. cerevisiae deletion strains, locus YNL020C, strain ARK1, hits give low values 0.119 | S. cerevisiae deletion strains, locus YNL161W, strain CBK1, hits give low values 0.324 | S. cerevisiae deletion strains, locus YNL183C, strain NPR1, hits give low values 0.168 | S. cerevisiae deletion strains, locus YNL207W, strain RIO2, hits give low values 0.635 | S. cerevisiae deletion strains, locus YNL222W, strain SSU72, hits give low values 0.411 | S. cerevisiae deletion strains, locus YNL307C, strain MCK1 (second series), hits give low values 0.117 | S. cerevisiae deletion strains, locus YOL078W, strain AVO1, hits give low values 0.47 | S. cerevisiae deletion strains, locus YOL136C, strain PFK27, hits give low values 0.431 | S. cerevisiae deletion strains, locus YOR061W, strain CKA2, hits give low values 0.168 | S. cerevisiae deletion strains, locus YOR119C, strain RIO1, hits give low values 0.162 | S. cerevisiae deletion strains, locus YOR231W, strain MKK1, hits give low values 0.418 | S. cerevisiae deletion strains, locus YOR329C, strain SCD5, hits give low values 0.372 | S. cerevisiae deletion strains, locus YPL031C, strain PHO85, hits give low values 0.104 | S. cerevisiae deletion strains, locus YPL153C, strain RAD53, hits give low values 0.112 | S. cerevisiae deletion strains, locus YPL204W, strain HRR25, hits give low values 0.109 | S. cerevisiae deletion strains, locus YPL209C, strain IPL1, hits give low values 0.476 | S. cerevisiae deletion strains, locus YPL256C, strain CLN2, hits give low values 0.448 | S. cerevisiae deletion strains, locus YPR025C, strain CCL1, hits give low values 0.403
